Experimental data published in PubChem BioAssay (NCI).
About 83,000 compounds went through this panel and 20% of them were active in at least one assay; those are over-represented in the sample as a whole.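 Step 1: grow cells in 96-well plates. Step 2: add test compound at a single concentration. Step 3: incubate 48 h. Step 4: record percent growth.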 Activity calls are given as the source filed them. How the source made its calls: active means growth percent below 10; inactive means the rest.

Assays:
Test in all cases: NCI-60 one-dose screen, 48 h (100 = growth as untreated, 0 = no growth, -100 = all killed)
Settings in all cases: 10 µM unless noted
HCT-15 colon = test system: HCT-15 colon
HT29 colon = test system: HT29 colon
SNB-75 CNS = test system: SNB-75 CNS
SNB-19 CNS = test system: SNB-19 CNS
U251 CNS = test system: U251 CNS
PC-3 prostate = test system: PC-3 prostate
SK-MEL-5 melanoma = test system: SK-MEL-5 melanoma
UACC-62 melanoma = test system: UACC-62 melanoma
LOX IMVI melanoma = test system: LOX IMVI melanoma
SK-MEL-28 melanoma = test system: SK-MEL-28 melanoma
SK-MEL-2 melanoma = test system: SK-MEL-2 melanoma
EKVX NSCLC = test system: EKVX NSCLC
SN12C renal = test system: SN12C renal
UO-31 renal = test system: UO-31 renal
TK-10 renal = test system: TK-10 renal
CAKI-1 renal = test system: CAKI-1 renal
CCRF-CEM leukemia = test system: CCRF-CEM leukemia
MOLT-4 leukemia = test system: MOLT-4 leukemia
ACHN renal = test system: ACHN renal
A498 renal = test system: A498 renal

Measured: growth

O=C1NC(=C(Cl)Cl)/C(=N/S(=O)(=O)NCCc2c[nH]c3ccccc23)N1
inactive: HCT-15 colon 98.6% | HT29 colon 15% | SNB-75 CNS 78.5% | SNB-19 CNS 53.9% | U251 CNS 33.8% | PC-3 prostate 83.5% | SK-MEL-5 melanoma 74.3% | UACC-62 melanoma 61.2% | LOX IMVI melanoma 29.8% | SK-MEL-28 melanoma 84% | SK-MEL-2 melanoma 46.2% | EKVX NSCLC 101% | SN12C renal 35.2% | UO-31 renal 71.6% | TK-10 renal 109% | CAKI-1 renal 83.7% | MOLT-4 leukemia 18%
active: CCRF-CEM leukemia 7.47%

COc1ccc(/C=C/C(=O)c2cc3c(N)c(C(=O)Nc4ccc(OC)cc4)sc3nc2C)cc1
active: HT29 colon -18% | SNB-75 CNS 2.43% | SK-MEL-5 melanoma 9.81%
inactive: HCT-15 colon 20.6% | SNB-19 CNS 16.3% | U251 CNS 20.2% | PC-3 prostate 32.3% | UACC-62 melanoma 21.8% | LOX IMVI melanoma 31.6% | SK-MEL-28 melanoma 55.7% | SK-MEL-2 melanoma 15.4% | EKVX NSCLC 45.2% | UO-31 renal 41% | TK-10 renal 40.8% | ACHN renal 42.6% | CAKI-1 renal 24.8% | A498 renal 18.6% | CCRF-CEM leukemia 19.9% | MOLT-4 leukemia 33.3%

COc1ccc(/C=C/C(=O)c2ccc(Nc3nc(Nc4ccc(F)cc4)nc(Nc4ccc(Cl)cc4)n3)cc2)cc1
active: CCRF-CEM leukemia 8.9%
inactive: HCT-15 colon 100% | HT29 colon 94.1% | SNB-75 CNS 95.6% | SNB-19 CNS 115% | U251 CNS 111% | PC-3 prostate 81.4% | SK-MEL-5 melanoma 83.6% | UACC-62 melanoma 105% | LOX IMVI melanoma 102% | SK-MEL-28 melanoma 110% | SK-MEL-2 melanoma 55.1% | EKVX NSCLC 86.2% | UO-31 renal 75.6% | TK-10 renal 137% | ACHN renal 106% | CAKI-1 renal 86.5% | A498 renal 118% | MOLT-4 leukemia 22.3%

COP(=O)(OC)c1nnn(-c2cccc([N+](=O)[O-])c2)c1C
inactive: HCT-15 colon 106% | HT29 colon 105% | SNB-75 CNS 93.6% | SNB-19 CNS 105% | U251 CNS 99.7% | PC-3 prostate 98.7% | SK-MEL-5 melanoma 100% | UACC-62 melanoma 99.2% | LOX IMVI melanoma 96% | SK-MEL-28 melanoma 113% | SK-MEL-2 melanoma 106% | EKVX NSCLC 106% | SN12C renal 104% | UO-31 renal 84.5% | TK-10 renal 99% | CAKI-1 renal 97.2% | CCRF-CEM leukemia 104% | MOLT-4 leukemia 101%

NC(CSC(c1ccccc1)(c1ccccc1)c1ccc2c(c1)OCO2)C(=O)O (configuration not stated)
inactive: HCT-15 colon 25.4% | SNB-75 CNS 30.8% | SNB-19 CNS 37.7% | PC-3 prostate 18.7% | UACC-62 melanoma 25.4% | LOX IMVI melanoma 28.5% | SK-MEL-28 melanoma 47.4% | EKVX NSCLC 43.4% | UO-31 renal 53% | TK-10 renal 69.8% | ACHN renal 53% | CAKI-1 renal 37% | A498 renal 34.3%
active: HT29 colon -5.15% | U251 CNS -7.2% | SK-MEL-5 melanoma 8.31% | SK-MEL-2 melanoma -14.6% | CCRF-CEM leukemia -6.86% | MOLT-4 leukemia 7.18%

O=C1/C(=C/c2ccc(C(F)(F)F)cc2)COc2ccc(O)c(O)c21
active: HCT-15 colon -6.49% | HT29 colon 8.23% | U251 CNS -50.6% | PC-3 prostate -36.1% | LOX IMVI melanoma -90.8% | UO-31 renal -98.9% | ACHN renal -57.6% | CAKI-1 renal -23.6% | CCRF-CEM leukemia -3.75% | MOLT-4 leukemia -1.49%
inactive: SNB-75 CNS 33.4% | SNB-19 CNS 27.1% | SK-MEL-5 melanoma 68.5% | UACC-62 melanoma 12.2% | SK-MEL-28 melanoma 72.1% | SK-MEL-2 melanoma 98% | EKVX NSCLC 52.3% | TK-10 renal 11.9% | A498 renal 116%

CCCCCCCCn1ccc2cc(NC(=O)Cn3cc(CN4CCN(CC)CC4)nn3)ccc21
inactive: HCT-15 colon 22.5% | SNB-75 CNS 87.5% | SNB-19 CNS 61.4% | PC-3 prostate 82.6% | SK-MEL-5 melanoma 78.1% | SK-MEL-28 melanoma 80.5% | SK-MEL-2 melanoma 101% | EKVX NSCLC 88% | UO-31 renal 47.5% | TK-10 renal 99.2% | ACHN renal 111% | CAKI-1 renal 69.6% | A498 renal 90.5% | MOLT-4 leukemia 39.3%
active: HT29 colon -26.4% | U251 CNS 5.79% | UACC-62 melanoma -78.2% | LOX IMVI melanoma -74.5% | CCRF-CEM leukemia -41.2%

O=C(O)CCCn1c(SCc2c(Cl)cccc2Cl)nc2ccsc2c1=O
inactive: HCT-15 colon 30.7% | SNB-19 CNS 31% | U251 CNS 18.1% | PC-3 prostate 14.5% | SK-MEL-5 melanoma 16.8% | UACC-62 melanoma 28.3% | LOX IMVI melanoma 28% | SK-MEL-28 melanoma 57.6% | SK-MEL-2 melanoma 31.3% | EKVX NSCLC 52.2% | UO-31 renal 37.5% | TK-10 renal 48% | ACHN renal 46.7% | CAKI-1 renal 30.6% | CCRF-CEM leukemia 19.6% | MOLT-4 leukemia 21.7%
active: HT29 colon 4.21% | SNB-75 CNS -13.8% | A498 renal -1.92%

COc1ccc2c(O)c(/C=C3\N=Nc4ccccc43)oc2c1C[C@H]1CCNC[C@H]1F
inactive: HCT-15 colon 33.6% | HT29 colon 19.3% | SNB-75 CNS 61.4% | SNB-19 CNS 67.7% | U251 CNS 65.4% | PC-3 prostate 40.8% | SK-MEL-5 melanoma 48.3% | UACC-62 melanoma 41.2% | LOX IMVI melanoma 35% | SK-MEL-28 melanoma 68.3% | SK-MEL-2 melanoma 83.1% | EKVX NSCLC 40% | UO-31 renal 45.3% | TK-10 renal 65.4% | ACHN renal 42.8% | CAKI-1 renal 31% | A498 renal 39.9% | CCRF-CEM leukemia 47.9% | MOLT-4 leukemia 24.2%

CCCCn1sc(=O)n(Cc2ccc(CNC(=O)OCc3ccc4c(Cl)cc(Cl)c(O)c4n3)cc2)c1=O
inactive: HCT-15 colon 19% | HT29 colon 101% | SNB-75 CNS 81.1% | SNB-19 CNS 52.5% | U251 CNS 41.1% | PC-3 prostate 58.5% | SK-MEL-5 melanoma 59.5% | UACC-62 melanoma 47.9% | LOX IMVI melanoma 46% | SK-MEL-28 melanoma 69.2% | SK-MEL-2 melanoma 85.6% | EKVX NSCLC 86.7% | UO-31 renal 18.3% | TK-10 renal 78% | ACHN renal 30.8% | CAKI-1 renal 54.6% | A498 renal 91% | CCRF-CEM leukemia 32% | MOLT-4 leukemia 33.5%

COc1cc(/C=C2\CN(S(=O)(=O)c3ccc(C)cc3)C/C(=C\c3cc(CN4CCCCC4)c(O)c(OC)c3)C2=O)cc(CN2CCCCC2)c1O
active: HCT-15 colon -86.1% | HT29 colon -66.5% | SNB-75 CNS -83.9% | SNB-19 CNS -57.7% | U251 CNS -89.6% | PC-3 prostate -39.9% | SK-MEL-5 melanoma -88.9% | UACC-62 melanoma -63.5% | LOX IMVI melanoma -74.5% | SK-MEL-28 melanoma -85.8% | SK-MEL-2 melanoma -73.7% | EKVX NSCLC -81% | UO-31 renal -89.1% | TK-10 renal -93.4% | ACHN renal -98.9% | CAKI-1 renal -89% | CCRF-CEM leukemia -6.3% | MOLT-4 leukemia -23.7%
inactive: A498 renal 90%

COc1cccc(Nc2ccnc3[nH]c4ccc([N+](=O)[O-])cc4c23)c1
inactive: HCT-15 colon 31.4% | HT29 colon 24.3% | SNB-75 CNS 21% | SNB-19 CNS 37.4% | U251 CNS 42% | PC-3 prostate 48.2% | SK-MEL-5 melanoma 38.7% | UACC-62 melanoma 24.2% | LOX IMVI melanoma 52.2% | SK-MEL-28 melanoma 65.7% | SK-MEL-2 melanoma 40.2% | EKVX NSCLC 31.6% | UO-31 renal 44.4% | TK-10 renal 66.6% | ACHN renal 45.2% | CAKI-1 renal 28.8% | A498 renal 43.5% | CCRF-CEM leukemia 42% | MOLT-4 leukemia 48.7%

N#Cc1c(-c2cccc([N+](=O)[O-])c2)cc(-c2ccc(Nc3nc(Nc4ccc(F)cc4)nc(Nc4ccc(F)cc4)n3)cc2)nc1N
inactive: HCT-15 colon 103% | HT29 colon 113% | SNB-75 CNS 102% | SNB-19 CNS 104% | U251 CNS 110% | PC-3 prostate 92% | SK-MEL-5 melanoma 84.4% | UACC-62 melanoma 110% | LOX IMVI melanoma 97.9% | SK-MEL-28 melanoma 114% | SK-MEL-2 melanoma 68.1% | EKVX NSCLC 137% | UO-31 renal 83.7% | TK-10 renal 128% | ACHN renal 108% | CAKI-1 renal 113% | A498 renal 115% | CCRF-CEM leukemia 78% | MOLT-4 leukemia 84.6%

COc1ccc(NC(=O)c2ccc(C(=O)Nc3ccc(OC)cc3OC)cc2)c(OC)c1
inactive: HCT-15 colon 81.4% | HT29 colon 90% | SNB-19 CNS 50.9% | U251 CNS 46.3% | PC-3 prostate 75.9% | SK-MEL-5 melanoma 96.7% | UACC-62 melanoma 73.8% | LOX IMVI melanoma 71.8% | SK-MEL-28 melanoma 101% | SK-MEL-2 melanoma 80.4% | EKVX NSCLC 73.7% | SN12C renal 65% | UO-31 renal 52.4% | TK-10 renal 69.7% | CAKI-1 renal 68.1% | A498 renal 58.6% | CCRF-CEM leukemia 90% | MOLT-4 leukemia 94.3%
active: SNB-75 CNS -39.3%

CCOC(=O)c1c(C)nc2ccccc2c1/C=C/c1ccc(OC)cc1
inactive: HCT-15 colon 66% | HT29 colon 73.5% | SNB-75 CNS 76.2% | SNB-19 CNS 75.9% | U251 CNS 79.8% | PC-3 prostate 60.2% | UACC-62 melanoma 45.7% | LOX IMVI melanoma 68.5% | SK-MEL-28 melanoma 96.2% | SK-MEL-2 melanoma 64.3% | EKVX NSCLC 54.9% | SN12C renal 79.8% | UO-31 renal 52.3% | TK-10 renal 85.8% | CAKI-1 renal 56.8% | A498 renal 77.9% | CCRF-CEM leukemia 56.4% | MOLT-4 leukemia 26.1%
active: SK-MEL-5 melanoma 2.63%

N=c1c2c(=N)n3c(nc2nc2n1-c1ccccc1Sc1ccccc1-2)sc1cc(Cl)ccc13
active: U251 CNS 9.17% | SK-MEL-5 melanoma -12.8% | SK-MEL-2 melanoma -2.45% | UO-31 renal 7.88% | CAKI-1 renal 8.56% | A498 renal 0.653%
inactive: HCT-15 colon 15.7% | HT29 colon 26.4% | SNB-75 CNS 53.4% | SNB-19 CNS 30.7% | PC-3 prostate 19.4% | UACC-62 melanoma 13.8% | LOX IMVI melanoma 13.5% | SK-MEL-28 melanoma 25% | EKVX NSCLC 13.8% | TK-10 renal 33.6% | ACHN renal 18.2% | CCRF-CEM leukemia 37.7% | MOLT-4 leukemia 48.4%
